{"source": "PubChem BioAssay AID624481", "about": "(The Scripps Research Institute Molecular Screening Center, 2012)", "note": "Values without a mark were called inactive. No stated cut-off is given here; in the data, active means inhibition above about 50%; inactive means the rest.", "data": [{"molecular_target": "Prolyl endopeptidase-like (Mus musculus) (UniProt Q8C167)", "sequence (Q8C167 whole entry, looked up)": "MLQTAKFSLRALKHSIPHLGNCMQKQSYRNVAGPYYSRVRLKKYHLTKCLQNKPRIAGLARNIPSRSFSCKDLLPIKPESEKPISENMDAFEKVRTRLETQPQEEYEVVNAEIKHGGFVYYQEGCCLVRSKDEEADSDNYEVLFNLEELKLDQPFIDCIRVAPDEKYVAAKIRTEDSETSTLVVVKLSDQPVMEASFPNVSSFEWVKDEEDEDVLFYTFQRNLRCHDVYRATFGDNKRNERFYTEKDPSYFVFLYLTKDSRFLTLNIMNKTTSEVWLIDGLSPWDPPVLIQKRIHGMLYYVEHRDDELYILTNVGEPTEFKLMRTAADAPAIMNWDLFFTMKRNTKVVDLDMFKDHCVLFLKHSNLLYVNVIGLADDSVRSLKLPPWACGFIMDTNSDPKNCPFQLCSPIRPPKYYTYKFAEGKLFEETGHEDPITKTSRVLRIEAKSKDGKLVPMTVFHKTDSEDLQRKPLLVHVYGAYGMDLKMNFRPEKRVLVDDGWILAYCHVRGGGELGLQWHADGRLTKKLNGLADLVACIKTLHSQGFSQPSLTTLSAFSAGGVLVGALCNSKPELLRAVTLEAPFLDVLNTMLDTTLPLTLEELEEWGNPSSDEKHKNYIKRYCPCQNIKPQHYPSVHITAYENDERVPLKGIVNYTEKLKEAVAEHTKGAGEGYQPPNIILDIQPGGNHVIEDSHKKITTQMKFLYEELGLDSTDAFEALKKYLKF", "test": "mouse PREPL enzyme inhibition by screening hits – biochemical, gel-based competitive ABPP, fluorescence, HTS hits, PREPL inhibitor project (AID 624481)", "settings": "purified mouse PREPL, at 20 µM, stronger effect = higher value", "units": {"inhibition": "%"}, "values": [{"molecule": "C[C@H]1CN([C@@H](C)CO)C(=O)c2cccc(NS(=O)(=O)c3ccc(Cl)cc3)c2O[C@@H]1CN(C)CC1CCCCC1", "inhibition": -24}, {"molecule": "C#CCOCCOCCOCCNc1nc(N2CCN(C(=O)CCCCCCCCCCNC(=O)Cn3cc(CCCCCN)nn3)CC2)nc(N2CCN(C(=O)CCCCCCCCCCNC(=O)[C@H](CO)n3cc(CCCCCN)nn3)CC2)n1", "inhibition": -38}, {"molecule": "Cc1ccc(C2CC(c3cccc(Cl)c3)n3nc(N)nc3N2)cc1", "note": "(stereo not drawn)", "inhibition": -71}, {"molecule": "C=CC[n+]1c(-c2ccc(Cl)cc2Cl)csc1Nc1ccc(NC(C)=O)cc1", "inhibition": -43}, {"molecule": "CNC(=S)N1N=C(c2ccc(C)cc2)CC1c1ccc(N(C)C)cc1", "note": "(stereo not drawn)", "inhibition": -85}, {"molecule": "CN(C)c1ccc(NC(=O)Cn2cc3c(n2)CCCC3)cc1", "inhibition": -22}, {"molecule": "Nc1nc(-c2ccccc2)c(N=Nc2ccccc2Cl)s1", "inhibition": -9}, {"molecule": "CN1CCN(c2ccc(NC(=O)COc3ccc4ccccc4c3)cc2)CC1", "inhibition": -21}, {"molecule": "COc1ccc2cc1Oc1ccc(cc1)C[C@H]1c3cc(c(OC)cc3CCN1C)Oc1c(OC)c(OC)cc3c1[C@H](C2)N(C)CC3", "inhibition": -30}, {"molecule": "O=C(c1ccccc1)N1CCN(c2ccc(NCc3ccc4c(c3)OCO4)cc2)CC1", "inhibition": -17}, {"molecule": "COc1cc2[nH]c3c(N4CCN(c5ccccn5)CC4)ncnc3c2cc1OC", "inhibition": 1}, {"molecule": "NC(=O)[C@H]1CC2(CC(c3cccc(NC(=O)COc4ccc(Cl)cc4)c3)=NO2)CN1C(=O)Cc1ccc([N+](=O)[O-])cc1", "note": "(stereo partly drawn)", "inhibition": -114}, {"molecule": "Cc1cccc(OCC(=O)Nc2ccc(N3CCN(C(=O)c4ccccc4)CC3)cc2)c1C", "inhibition": -8}]}]}
